# From publication PMC7862700, “An all-to-all approach to the identification of sequence-specific readers for epigenetic DNA modifications on cytosine”
# How the values were obtained:
# Test in all cases: DAPPL (digital affinity profiling via proximity ligation, sequencing); 10 mM Tris-HCl pH 7.5, 50 mM NaCl, 1 mM DTT, 4% glycerol, room temperature, 30 min; GST-TFs on glutathione beads, 16-mer random dsDNA library, 0.1% formaldehyde crosslink after washing; high values mean tight binding
# [1] = target: T1, FEV (Homo sapiens, UniProt Q99581 1-238); settings: protein: recombinant; tags: N-terminal GST; dsDNA, one strand shown
# T1 sequence: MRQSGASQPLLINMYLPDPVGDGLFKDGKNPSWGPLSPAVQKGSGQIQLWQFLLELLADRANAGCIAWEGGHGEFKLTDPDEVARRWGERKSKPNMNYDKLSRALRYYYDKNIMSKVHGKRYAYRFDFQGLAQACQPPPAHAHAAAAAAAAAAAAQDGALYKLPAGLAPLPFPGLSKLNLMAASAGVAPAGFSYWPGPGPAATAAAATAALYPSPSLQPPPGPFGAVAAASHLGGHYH
# Summary of the method: (§1)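 Each value of binding signal is a hexamer's read frequency for a factor divided by the same hexamer's frequency in the tag-only sample. Barcoded, bead-captured GST fusions of human transcription factors made in yeast were pooled with that sample and incubated with 200 nmole of a random double-stranded 16-mer DNA library in Tris/NaCl/DTT/glycerol buffer at room temperature for 30 min. Washing, 0.1% formaldehyde crosslinking, proximity ligation, PCR and Illumina NextSeq500 sequencing followed.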
# [2] = target: ETV5 (Homo sapiens, UniProt P41161 1-510); settings: protein: recombinant; tags: N-terminal GST; dsDNA, one strand shown
# ETV5, sequence (P41161 whole entry): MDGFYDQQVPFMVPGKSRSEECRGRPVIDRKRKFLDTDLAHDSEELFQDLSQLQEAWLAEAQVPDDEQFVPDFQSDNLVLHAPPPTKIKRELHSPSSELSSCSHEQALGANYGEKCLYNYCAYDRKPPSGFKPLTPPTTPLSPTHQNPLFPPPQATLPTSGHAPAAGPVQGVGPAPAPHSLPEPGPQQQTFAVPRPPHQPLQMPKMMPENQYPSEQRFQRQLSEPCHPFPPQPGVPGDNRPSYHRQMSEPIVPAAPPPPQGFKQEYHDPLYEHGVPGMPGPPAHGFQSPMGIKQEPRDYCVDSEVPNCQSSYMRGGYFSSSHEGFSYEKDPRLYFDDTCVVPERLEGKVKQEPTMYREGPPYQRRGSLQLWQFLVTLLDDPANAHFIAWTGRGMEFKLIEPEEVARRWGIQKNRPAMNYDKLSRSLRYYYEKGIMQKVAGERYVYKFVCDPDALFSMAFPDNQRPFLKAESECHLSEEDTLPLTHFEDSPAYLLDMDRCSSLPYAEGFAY
# Summary of the method: as §1
# [3] = target: HSF1 (Homo sapiens, UniProt Q00613 1-529); settings: protein: recombinant; tags: N-terminal GST; chain copies: 3; dsDNA, one strand shown
# HSF1, sequence (Q00613 whole entry): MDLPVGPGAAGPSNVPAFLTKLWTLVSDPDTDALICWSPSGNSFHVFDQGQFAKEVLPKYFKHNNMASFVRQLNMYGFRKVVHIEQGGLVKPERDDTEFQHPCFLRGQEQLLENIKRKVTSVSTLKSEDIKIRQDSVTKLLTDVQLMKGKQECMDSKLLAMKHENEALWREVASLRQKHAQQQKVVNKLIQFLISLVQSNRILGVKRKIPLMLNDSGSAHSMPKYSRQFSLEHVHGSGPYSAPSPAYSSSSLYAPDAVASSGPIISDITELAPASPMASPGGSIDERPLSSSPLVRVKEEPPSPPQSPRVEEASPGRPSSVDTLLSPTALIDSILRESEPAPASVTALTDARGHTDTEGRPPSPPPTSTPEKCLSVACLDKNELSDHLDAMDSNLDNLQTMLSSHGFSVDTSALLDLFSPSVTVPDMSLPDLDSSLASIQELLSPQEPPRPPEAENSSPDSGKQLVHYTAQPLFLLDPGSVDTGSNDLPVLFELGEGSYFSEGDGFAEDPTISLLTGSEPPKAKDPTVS
# Summary of the method: as §1
# [4] = target: T2, SPIC (Homo sapiens, UniProt Q8N5J4 1-248); settings: protein: recombinant; tags: N-terminal GST; dsDNA, one strand shown
# T2 sequence: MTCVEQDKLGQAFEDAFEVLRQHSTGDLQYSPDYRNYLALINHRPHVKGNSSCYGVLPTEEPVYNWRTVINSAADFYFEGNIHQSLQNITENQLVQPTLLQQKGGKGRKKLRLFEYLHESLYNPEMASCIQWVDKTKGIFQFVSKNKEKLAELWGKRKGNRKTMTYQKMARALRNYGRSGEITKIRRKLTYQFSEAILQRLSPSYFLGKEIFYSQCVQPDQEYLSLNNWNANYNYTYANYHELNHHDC
# Summary of the method: as §1
# [5] = target: ELF4 (Homo sapiens, UniProt Q99607 1-663); settings: protein: recombinant; tags: N-terminal GST; dsDNA, one strand shown
# ELF4, sequence (Q99607 whole entry): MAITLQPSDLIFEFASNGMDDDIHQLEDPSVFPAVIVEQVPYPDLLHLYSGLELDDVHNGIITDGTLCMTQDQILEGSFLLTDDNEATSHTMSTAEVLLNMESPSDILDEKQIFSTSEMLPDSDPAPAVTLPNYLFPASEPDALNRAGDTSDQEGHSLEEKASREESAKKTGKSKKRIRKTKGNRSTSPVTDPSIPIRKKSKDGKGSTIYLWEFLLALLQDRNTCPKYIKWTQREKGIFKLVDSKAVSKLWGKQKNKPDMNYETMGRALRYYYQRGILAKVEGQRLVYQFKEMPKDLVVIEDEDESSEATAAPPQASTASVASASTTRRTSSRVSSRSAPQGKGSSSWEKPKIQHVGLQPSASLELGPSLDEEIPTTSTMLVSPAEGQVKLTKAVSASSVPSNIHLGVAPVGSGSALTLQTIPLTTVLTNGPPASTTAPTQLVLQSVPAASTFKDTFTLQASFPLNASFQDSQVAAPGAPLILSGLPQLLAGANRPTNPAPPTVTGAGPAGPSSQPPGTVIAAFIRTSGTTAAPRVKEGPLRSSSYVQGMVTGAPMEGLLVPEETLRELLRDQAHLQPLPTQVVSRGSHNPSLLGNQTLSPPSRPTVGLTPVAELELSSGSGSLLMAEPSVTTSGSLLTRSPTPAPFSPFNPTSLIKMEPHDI
# Summary of the method: as §1
# [6] = target: T3, ELK4 (Homo sapiens, UniProt P28324-2 1-405); settings: protein: recombinant; tags: N-terminal GST; dsDNA, one strand shown
# T3 sequence: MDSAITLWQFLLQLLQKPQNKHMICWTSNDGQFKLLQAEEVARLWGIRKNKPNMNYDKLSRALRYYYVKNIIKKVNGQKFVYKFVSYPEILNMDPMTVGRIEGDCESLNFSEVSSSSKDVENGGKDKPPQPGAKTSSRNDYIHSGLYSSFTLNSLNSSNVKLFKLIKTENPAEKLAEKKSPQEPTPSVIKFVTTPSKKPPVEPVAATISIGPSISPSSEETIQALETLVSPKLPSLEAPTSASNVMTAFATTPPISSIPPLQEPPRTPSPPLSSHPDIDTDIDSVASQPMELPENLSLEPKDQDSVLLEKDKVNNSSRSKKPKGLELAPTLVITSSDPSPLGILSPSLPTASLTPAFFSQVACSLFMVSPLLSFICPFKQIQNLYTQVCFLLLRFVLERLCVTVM
# Summary of the method: as §1
# [7] = target: T4, ETV2 (Homo sapiens, UniProt O00321 1-342); settings: protein: recombinant; tags: N-terminal GST; dsDNA, one strand shown
# T4 sequence: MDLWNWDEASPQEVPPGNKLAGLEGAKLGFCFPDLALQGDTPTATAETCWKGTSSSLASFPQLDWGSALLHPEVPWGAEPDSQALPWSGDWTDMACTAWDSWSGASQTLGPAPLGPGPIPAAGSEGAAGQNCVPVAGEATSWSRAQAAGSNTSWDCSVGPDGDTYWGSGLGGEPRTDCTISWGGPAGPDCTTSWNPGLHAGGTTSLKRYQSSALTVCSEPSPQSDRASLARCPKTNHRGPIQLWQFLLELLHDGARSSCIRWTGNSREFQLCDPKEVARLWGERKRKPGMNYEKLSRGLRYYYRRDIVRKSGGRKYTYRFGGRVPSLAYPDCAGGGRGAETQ
# Summary of the method: as §1
# [8] = target: T5, ELF3 (Homo sapiens, UniProt P78545 1-371); settings: protein: recombinant; tags: N-terminal GST; dsDNA, one strand shown
# T5 sequence: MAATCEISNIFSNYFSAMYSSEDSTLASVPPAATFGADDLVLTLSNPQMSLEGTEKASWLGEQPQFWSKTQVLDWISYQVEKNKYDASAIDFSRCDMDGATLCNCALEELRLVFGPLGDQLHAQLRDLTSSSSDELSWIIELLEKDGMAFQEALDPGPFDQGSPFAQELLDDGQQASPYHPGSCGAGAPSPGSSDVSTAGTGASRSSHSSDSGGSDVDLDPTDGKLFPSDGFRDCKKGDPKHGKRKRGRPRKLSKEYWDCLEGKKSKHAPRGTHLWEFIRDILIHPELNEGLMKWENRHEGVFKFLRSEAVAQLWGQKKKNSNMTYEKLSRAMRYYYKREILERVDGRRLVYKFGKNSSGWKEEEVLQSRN
# Summary of the method: as §1
# [9] = target: CRX (Homo sapiens, UniProt O43186 1-299); settings: protein: recombinant; tags: N-terminal GST; dsDNA, one strand shown
# CRX, sequence (O43186 whole entry): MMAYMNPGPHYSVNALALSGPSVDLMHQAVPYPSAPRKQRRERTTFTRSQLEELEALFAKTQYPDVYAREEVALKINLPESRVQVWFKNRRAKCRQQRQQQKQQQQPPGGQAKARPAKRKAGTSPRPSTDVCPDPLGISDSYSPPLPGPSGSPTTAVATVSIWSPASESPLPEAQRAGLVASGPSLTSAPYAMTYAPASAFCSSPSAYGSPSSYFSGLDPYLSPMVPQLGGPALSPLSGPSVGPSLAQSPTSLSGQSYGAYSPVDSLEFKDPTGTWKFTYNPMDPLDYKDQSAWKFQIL
# Summary of the method: as §1
sequence,measurement,setting,value
AATATC,binding signal,[1],"1.56 fold enrichment (6-mer frequency, TF over GST control)"
same,binding signal,[2],"1.53 fold enrichment (6-mer frequency, TF over GST control)"
same,binding signal,[3],"1.49 fold enrichment (6-mer frequency, TF over GST control)"
same,binding signal,[4],"1.49 fold enrichment (6-mer frequency, TF over GST control)"
same,binding signal,[5],"1.44 fold enrichment (6-mer frequency, TF over GST control)"
same,binding signal,[6],"1.48 fold enrichment (6-mer frequency, TF over GST control)"
same,binding signal,[7],"1.73 fold enrichment (6-mer frequency, TF over GST control)"
same,binding signal,[8],"1.55 fold enrichment (6-mer frequency, TF over GST control)"
same,binding signal,[9],"1.55 fold enrichment (6-mer frequency, TF over GST control)"
